Hits are enriched below; roughly 1.1% of the tested compounds scored in any of these assays.
HDAC3 inhib: HDAC3 deacetylase inhibitors, primary screen, biochemical, fluorescence, cell-free homogeneous. recombinant HDAC3, fluorogenic peptide/trypsin coupled. AID 2718, 2010. Histone deacetylase 3 (Homo sapiens), O15379. actives 0.15% (n = 320,000). inhibition, % at 8.3 µM; in the data active = inhibition above about 26%, passing the limit was not always enough
Target sequence (O15379 whole entry, looked up): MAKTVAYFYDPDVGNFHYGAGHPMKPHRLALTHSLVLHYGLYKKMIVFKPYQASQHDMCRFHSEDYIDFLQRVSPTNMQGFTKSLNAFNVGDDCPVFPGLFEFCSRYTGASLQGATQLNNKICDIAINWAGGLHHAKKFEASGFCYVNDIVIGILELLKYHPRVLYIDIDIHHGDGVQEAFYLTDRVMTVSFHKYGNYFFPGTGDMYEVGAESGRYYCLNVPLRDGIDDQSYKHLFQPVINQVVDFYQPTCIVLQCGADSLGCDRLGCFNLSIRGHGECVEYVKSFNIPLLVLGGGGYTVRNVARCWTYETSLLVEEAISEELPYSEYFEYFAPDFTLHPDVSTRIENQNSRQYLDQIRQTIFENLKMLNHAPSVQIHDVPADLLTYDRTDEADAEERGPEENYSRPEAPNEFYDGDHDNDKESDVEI
CASP6 VEID inh: human caspase-6 inhibitors, primary screen, biochemical, VEID-R110 fluorescence, single point, set 2. purified caspase-6, Z-VEID-R110 cleavage fluorescence. inhibition, % at 12.5 µM. actives 0.53% (n = 350,000). P55212;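 active = mean inhibition across replicates at least about 35%, with every replicate also reaching that limit, limit read from the data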;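 note: 0% = median of neutral control wells and 100% = no fluorescence left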
Glyco luc inh: increase of ERlucT glycosylation luciferase signal, primary screen, N-linked glycosylation inhibitor project, D54 ERlucT cells, luminescence, set 2. D54 ERlucT glycosylation luciferase reporter, 24 h; percent of 100 nM tunicamycin response. actives 0.23% (n = 360,000). reporter increase, % at 12.5 µM;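 active = mean luciferase reporter signal, scaled so untreated is 0 and the glycosylation-blocking control 100, at or above a set limit in every replicate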;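 note: luciferase carries N-glycosylation sites so blocking glycosylation raises the light; 0% = median of neutral control wells and 100% = median of 100 nM tunicamycin wells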
LANA DNA inh: inhibitors of KSHV C-LANA binding to DNA, primary screen, biochemical, fluorescence polarization, FAM-LBS DNA, MBP-C-LANA, single point; Kaposi's sarcoma herpesvirus LANA C-terminal domain (residues 932-1162) DNA binding; inhibition, % at 9 µM; actives 0.078% (n = 340,000); AID 504423, 2011;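 active = highest replicate inhibition at or above 60% at 9 µM, even if other replicates fall short; inactive = all replicates below 60% inhibition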;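 note: 0% = neutral control wells and 100% = 4 µM acridine orange control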
Keap1 Nrf2 FP: Keap1-Nrf2 protein-protein interaction inhibitors, primary screen, biochemical, fluorescence polarization, single point; Kelch-like ECH-associated protein 1 (Homo sapiens), Q14145; Keap1 Kelch-Nrf2 peptide fluorescence polarization, 1536-well; inhibition, % at 9.4 µM; actives 0.15% (n = 340,000); AID 504523, 2011; in the data active = inhibition above about 12%;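 note: human Keap1 Kelch domain with fluorescein labeled Nrf2 9mer peptide probe; 0% = neutral control wells and 100% = peptide positive control; higher means more block of Keap1 binding to Nrf2 peptide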
NSD2 inh: NSD2 histone methyltransferase inhibitors, primary screen, biochemical, AlphaScreen, single concentration, set 2 | Histone-lysine N-methyltransferase NSD2 (Homo sapiens), O96028 | NSD2 peptide methylation, 120 min | inhibition, % at 12.5 µM | actives 0.54% (n = 310,000); in the data active = inhibition above about 50%
An asterisk follows results filed as active; nt = no result shown; ! = repeats disagree.

SMILES | HDAC3 inhib | CASP6 VEID inh | Glyco luc inh | LANA DNA inh | Keap1 Nrf2 FP | NSD2 inh
C=CCN(C(=O)CSC1=NC(=O)CN1C(C)=O)c1nc(C)c(-c2ccccc2)s1 | 68* | nt | 2 | 1 | -6 | 1
O=C1C=C(C2CCCCC2)C(=O)c2ccccc21 | nt | 50* | -3 | -1 | -1 | 0
COc1ccccc1N(CC(=O)NCc1ccco1)S(=O)(=O)c1ccc(C)cc1 | 4 | 50* | -1 | 7 | -9 | nt
O=C(Nc1ccc2c(c1)[C@H]1C[C@H](CC(=O)N3CCCCC3)O[C@@H](CO)[C@H]1O2)Nc1ccccc1F | nt | 36* | nt | nt | nt | nt
O=C(Nc1cccc(F)c1)N1CC(=O)N2[C@H](CO)[C@H](c3ccc(-c4ccccc4)cc3)[C@@H]2C1 | nt | -2 | nt | nt | nt | nt
N/C(Cc1cccc2ccccc12)=N\OC(=O)c1ccccc1F | -3 | 41* | -3 | -2 | -1 | 0
S=c1nc[nH]c2nc[nH]c12 | 3 | -4 | 247* | -1 | -5 | nt
CCOC(=O)[C@H]1[C@H]2COc3ccc(Cl)cc3[C@@H]2N2C(=O)CN(Cc3ccc(C)cc3)C(=O)[C@@]12C | -2 | 40* | -2 | 0 | -7 | nt
C[C@H]1CN([C@@H](C)CO)C(=O)c2cccc(NC(=O)C3CCOCC3)c2O[C@@H]1CN(C)Cc1ccc(Oc2ccccc2)cc1 | nt | 2 | nt | nt | nt | nt
CC1(C)CCCN(C(=O)c2coc(=O)c(Br)c2)C1 | nt | nt | 3 | 64* | -4 | 114*
COc1cccc(C(=O)NC2CC3CCCC(C2)N3CC(=O)Nc2ccccc2C(F)(F)F)c1 (stereo unspecified) | 3 | -4 | 0 | 1 | -3 | -1
O=C(O)[C@@H]1[C@@H](CO)[C@@H]2Cn3c(ccc(-c4ccccc4)c3=O)[C@@H]2N1CCc1ccccc1 | nt | 18 | nt | nt | nt | nt
C/C(=N\NC(=O)c1ccccc1O)c1ccc(NC(=O)Cc2ccccc2)cc1 | -2 | 36* | -8 | 0 | 1 | 2
COC(=O)c1cc(S(=O)(=O)N2CCOCC2)c(Cl)cc1N1CCOCC1 | 7 | nt | 4 | 0 | -2 | -1
COc1ccc(NC(=O)Nc2ccc3c(c2)C(=O)N([C@@H](C)CO)C[C@@H](C)[C@@H](CN(C)Cc2ccc(Cl)c(Cl)c2)OCCCC[C@@H](C)O3)cc1 | nt | 1 | nt | nt | nt | nt
O=C1NC(=Nc2ccccc2Cl)S/C1=C\c1cccc([N+](=O)[O-])c1O | 5 | 39* | 1 | 6 | -6 | 60*
CCN(CC(O)Cn1c2ccccc2c2ccccc21)S(=O)(=O)c1ccc(F)cc1 (stereo unspecified) | 30* | nt | -6 | 0 | 0 | -4
NC(=O)CC(NC(=O)Cc1cccc2ccccc12)c1ccc(NCc2ccc(F)cc2)c([N+](=O)[O-])c1 (stereo unspecified) | -5 | 6 | 11 | 0 | -2 | nt
Cc1ccc(S(=O)(=O)N2CCN(CC(=O)Nc3ccnn3C3CCCC3)CC2)cc1 | -3 | 39* | -1 | 0 | 0 | 7
Cc1cc2c(NC(=O)Nc3ccc(C(F)(F)F)cc3)cccc2nn1 | 3 | 54* | 7 | 0 | 1 | -4
COc1ccc(/C(C)=N/NC(=O)c2ccccc2OCc2ccccc2)c(OC)c1 | 3 | -3 | 32* | -1 | -2 | -3
CSCCC(NC(=O)COc1ccccc1)C(=O)N(C)CC(=O)Nc1c(C)cccc1C (stereo unspecified) | 7 | 42* | -2 | -1 | 3 | -1
C[C@@H]1CN([C@H](C)CO)C(=O)c2cc(NC(=O)C3CCCCC3)ccc2O[C@@H](C)CCCCO[C@@H]1CN(C)C(=O)Nc1cccc2ccccc12 | nt | -1 | nt | nt | nt | nt
Cc1ccc(NC(=O)C(C)OC(=O)c2n[nH]c3ccccc23)cc1 (stereo unspecified) | -3 | 3 | 0 | 2 | 7 | -2
CC1(OC(=O)C2CCCC2)C(=O)C=C2C=C(c3ccsc3)OC=C2C1=O (stereo unspecified) | 0 | 7 | 6 | 78* | -2 | nt
SMILES | HDAC3 inhib | CASP6 VEID inh | Glyco luc inh | LANA DNA inh | Keap1 Nrf2 FP | NSD2 inh
CN1C(=O)c2cc(NC(=O)C3CCCC3)ccc2OC[C@@H]2O[C@@H](CC(=O)Nc3ccccc3)CC[C@@H]21 | nt | -2 | nt | nt | nt | nt
CCC(=O)N[C@@H]1CC[C@H](CCn2cc(CN(C)C)nn2)O[C@@H]1CO | nt | -2 | nt | nt | nt | nt
C[C@@H]1CN([C@H](C)CO)S(=O)(=O)c2ccc(-c3cccc(C#N)c3)cc2O[C@@H]1CN(C)C(=O)c1ccncc1 | nt | -1 | nt | nt | nt | nt
O=C(CCc1ccco1)CCc1ccco1 | nt | 76* | -2 | 5 | -3 | -2
CC(C)CNC(=O)C1(C)CCCN1C(=O)Cc1cccc2ccccc12 (stereo unspecified) | nt | 54* | 2 | nt | nt | 1
CCc1cccc(CC)c1NC(=O)CN1C2CCCC1CC(NC(=O)Nc1cccc(OC)c1)C2 (stereo unspecified) | 4 | -4 | 39* | 0 | -3 | 2
CC(C)C(C(=O)O)N1C(=O)/C(=C/c2cccn2C)SC1=S (stereo unspecified) | 33* | 4 | 1 | -23 | -75 | 5
O=C(Nc1ccccc1N1CCOCC1)c1cccc(S(=O)(=O)Nc2ccccc2F)c1 | 0 | 3 | -1 | 1 | -3 | nt
C=CCC[C@@H](Cc1ccc(F)cc1)C(=O)OC[C@@H](Cc1c[nH]c2ccccc12)NC(=O)[C@H](CC=C)CC(=O)N(CCO)Cc1ccccc1 | 51* | 0 | 4 | 2 | 1 | nt
O=C(N/N=C/c1ccco1)c1cc(-c2ccncc2)nc2ccccc12 | nt | 12 | 28* | 0 | 1 | 0
Cc1ccc2nc(-c3ccc(Cl)cc3)c(Cc3ccsc3)n2c1 | nt | 0 | nt | nt | nt | nt
C[C@@H]1CCCCO[C@H](CN(C)Cc2ccc3c(c2)OCO3)[C@@H](C)CN([C@@H](C)CO)C(=O)c2cc(NC(=O)CCC(F)(F)F)ccc2O1 | nt | -2 | nt | nt | nt | nt
O=C(C[C@@H]1CC[C@H](NC(=O)c2ccccn2)[C@@H](CO)O1)NCc1cccc(F)c1 | nt | -2 | nt | nt | nt | nt
O=C1Nc2ccccc2C1=Nc1cccc(Cl)c1 | -8 | 9 | 4 | -1 | -6 | 9
CC(C)CN1CCC(CN2CCNC(=O)C2=O)CC1 | nt | 36* | 1 | 4 | 3 | nt
O=C(O)CCC(=O)Nc1sc2c(c1C(=O)Nc1ccccc1)CCCCC2 | 7 | 47* | 1 | 3 | -10 | 6
Cc1ccc(NS(=O)(=O)c2ccc3c(c2)oc(=O)n3C)cc1 | -4 | -1 | -2 | -1 | -2 | -4
Cc1ccc(S(=O)(=O)n2ccc(OC(=O)c3cccs3)n2)cc1 | 90* | 3 | 6 | -1 | -4 | nt
C[C@H](CO)N1C[C@H](C)[C@@H](CN(C)Cc2ccc(-c3ccccc3)cc2)Oc2ccc(NC(=O)CCN3CCOCC3)cc2CC1=O | nt | -6 | nt | nt | nt | nt
O=C(COC(=O)/C=C/c1ccco1)Nc1ncc(C(F)(F)F)cc1Cl | 2 | 53* | 2 | 9 | -6 | 15

Screens: PubChem BioAssay, Broad Institute
